Holding throughout (experiment): PBM binding z-score (relative to random genomic background probes); higher = stronger binding; sequences stand for … in GC…GCGATTGACAGCGTAGAATGAAGG
In assay [1] the test system is PPARg:RXRa DBDmut IVT, anti-RXR (DBD mutation: RXRa K156A/R161A, NR concentration 270 nM, RXRa partner concentration 90 nM). Summed up:
(§1)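 Ligand-free nuclear receptor dimers were bound for 1 h to custom Agilent 4×180K protein-binding microarrays. Detection used antibodies against each partner (one per run). Binding z-scores rest on regression-normalized fluorescence, with random background probes as the reference.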

Assay [2] has as its system PPARg:RXRa IVT, anti-PPARg (NR concentration 270 nM, RXRa partner concentration 90 nM). In a few lines:
as §1

In assay [3] the test system is PPARg DBDmut:RXRa IVT, anti-PPARg (DBD mutation: PPARg1 K132A/R137A, NR concentration 270 nM, RXRa partner concentration 90 nM). Summed up:
as §1

The subject of assay [4] is PPARg DBDmut IVT, anti-PPARg (DBD mutation: PPARg1 K132A/R137A, NR concentration 270 nM). Summed up: as §1
Assay [5] has as its system PPARg homodimer (NR concentration 180 nM). Summed up:
as §1

For assay [6], the system named is PXR:RXRa (NR concentration 270 nM, RXRa partner concentration 90 nM). In a few lines:
as §1

The subject of assay [7] is PXR homodimer (NR concentration 270 nM). Summed up:
as §1

Assay [8] has as its system RARa:RXR (NR concentration 270 nM, RXRa partner concentration 90 nM). Summed up:
as §1

Assay [9] has as its system RARa homodimer (NR concentration 270 nM). In a few lines:
as §1

For assay [10], the system named is RARb:RXRa (NR concentration 270 nM, RXRa partner concentration 90 nM). In a few lines: as §1

These results are taken from the supplement of paper PMC6555819.

CATAGCAGGCCAGGGTCACTCAAGCATTTCGCTT: the PBM binding z-score in assay [1] is 1.4; in [2], 2.14; in assay [3], -0.201; in assay [4], -0.525; in [5] it was 1.38; in assay [6] it was 2.93. Further, the PBM binding z-score is -0.247 in [7], 3.63 in assay [8], -0.0529 in [9] and 2.79 in [10].

Turning to CCTACTGGGCAATCAGGTCATTGATATCAACGTT, the PBM binding z-score in assay [1] is 2.45; in assay [2], 3.55; in assay [3], 0.181; in assay [4], -0.716; in assay [5], 0.487; in [6] it was 1.48. Besides, the PBM binding z-score in [7] is 0.775; in assay [8] it was 1.95; in assay [9], 0.376; in assay [10] it was 1.69.

With CCGACTGGGGCATAAGGTTACCACAAGCCAGCCC, the PBM binding z-score in assay [1] was 2.87; in assay [2], 3.09; in [3], -1.04; in [4] it was -1.03; in [5], 0.364; in assay [6], 0.223. The PBM binding z-score in [7] is -0.315; in assay [8] it was 1.25; in assay [9] it was -0.43; in [10], 1.73.

In the case of TCAGACAGGTGAAGGTAATTCAGGTACGCAGTCG, the PBM binding z-score in assay [1] came to 2.77; in [2], 1.13; in assay [3], 0.166; in [4], 0.166; in [5] it was 1.05; in [6], 0.684. The PBM binding z-score in assay [7] was found to be 0.0937; in assay [8], 1.21; in [9] it was 0.385; in assay [10] it was 1.08.

For the sequence ATCGAAAGGTCGTAAGGTGAGTATACAGAAAGGC, the PBM binding z-score came out at 0.287 in [1]; 2.13 in assay [2]; 1.43 in assay [3]; 1.06 in [4]; 2.31 in assay [5]; 2.96 in assay [6]. Moreover, the PBM binding z-score in assay [7] was 0.735; in assay [8], 4.21; in assay [9] it was 0.848; in [10], 3.72.

As for CATACAGGGTCAGCCAGGCCAGAGTAGGGACGGC, the PBM binding z-score in assay [1] was found to be 1; in assay [2], 2.6; in assay [3] it was 0.502; in assay [4] it was 0.692; in assay [5], 1.27; in assay [6] it was 2.5. Besides, the PBM binding z-score in assay [7] is 0.168; in assay [8], 3.13; in assay [9] it was 0.562; in assay [10], 4.1.

With CCGGCTGGGGCAGAAAGGTTACCATACCATCCGG, the PBM binding z-score in assay [1] was -0.851; in [2], -0.138; in assay [3] it was -1.63; in [4], -1.34; in assay [5], 0.44; in assay [6], 0.704. Further, the PBM binding z-score was -0.199 in [7], 1.52 in assay [8], -0.576 in assay [9] and 1.85 in assay [10].

On to AGAACGAGGGCACGCTGAGGTGATAGCAGAGTAG, for which the PBM binding z-score in assay [1] was 4.07; in assay [2] it was 4.06; in [3] it was 1.26; in [4], 0.179; in [5], 0.573; in assay [6] it was 0.989. Moreover, the PBM binding z-score in [7] is -0.0676; in [8] it was 1.66; in assay [9], -0.189; in assay [10] it was 2.66.

In the case of TCATATAGGAAAAGGTGAAAGTCGAACGATATGA, the PBM binding z-score is 1.88 in [1]; 1.52 in assay [2]; 1.28 in assay [3]; 0.696 in assay [4]; 0.985 in assay [5]; 0.902 in assay [6]. Besides, the PBM binding z-score was -0.139 in assay [7], 1.54 in assay [8], 0.581 in assay [9] and 1.93 in assay [10].

On to ACTATTAGTTGAGACCAGGGCAACCGATAGGTTG, for which the PBM binding z-score is 0.0901 in [1]; 0.557 in assay [2]; 0.284 in [3]; 0.911 in assay [4]; -0.00507 in assay [5]; 0.204 in assay [6]. Further, the PBM binding z-score in assay [7] was found to be 0.236; in assay [8], 0.191; in assay [9] it was 0.419; in assay [10], 0.628.

As to CCGACTGGCGCATAAGGTTACCATAAGCCAGCCC, the PBM binding z-score in assay [1] is -0.22; in [2] it was -0.617; in assay [3] it was -0.674; in assay [4] it was -0.756; in assay [5] it was 0.0825; in assay [6] it was 0.285. In addition, the PBM binding z-score in assay [7] was -0.103; in [8] it was 0.776; in [9], 0.248; in assay [10] it was 0.721.

As to GGAACGAGGGCAAGTAGATAGCAGAGTTTGATGG, the PBM binding z-score in assay [1] was 3.61; in assay [2], 2.59; in assay [3] it was -0.498; in assay [4], -0.505; in assay [5], -0.0596; in assay [6], 0.344. In addition, the PBM binding z-score in assay [7] was 0.589; in assay [8], 0.247; in assay [9], -0.258; in assay [10], 2.46.
